Laboratory results reported in the supplement of paper PMC12645437, “Orthogonal IMiD-Degron Pairs Induce Selective Protein Degradation in Cells” (ACS Chemical Biology, 2025).
The full ranking holds about 8,300 sequences; the median of “log2 fold change of degron read counts, EGFP-low vs EGFP+ sorted cells (limma voom), compound-induced degradation” is about -1.1, and the highest 2% start at about 3.2. Shown is part of a subset that was picked to be rich in the highest values.

T1: CRBN, Q96SW2
T1 chain: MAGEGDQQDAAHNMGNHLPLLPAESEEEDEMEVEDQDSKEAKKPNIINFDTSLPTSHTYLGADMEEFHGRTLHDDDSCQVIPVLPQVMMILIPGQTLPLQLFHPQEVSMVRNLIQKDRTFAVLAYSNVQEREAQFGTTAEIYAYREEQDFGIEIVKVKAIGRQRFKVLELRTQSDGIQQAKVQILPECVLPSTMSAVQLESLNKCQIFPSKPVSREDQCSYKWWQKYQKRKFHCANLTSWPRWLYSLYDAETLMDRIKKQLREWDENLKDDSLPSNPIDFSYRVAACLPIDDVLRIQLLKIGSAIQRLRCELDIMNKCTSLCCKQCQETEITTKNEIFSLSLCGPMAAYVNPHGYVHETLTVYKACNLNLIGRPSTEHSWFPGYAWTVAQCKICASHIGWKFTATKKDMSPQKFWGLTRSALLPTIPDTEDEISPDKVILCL


Biological target: T1, CRBN, Q96SW2
Experiment: log2 fold change of degron read counts, EGFP-low vs EGFP+ sorted cells (limma voom), compound-induced degradation; higher = more compound-induced degradation of the degron-EGFP fusion; degrons are variants of IKZF1/3 zinc finger 2; compound dose not given here
Settings: Jurkat, 18 h
[1] = compound: compound 19 (5-tert-butyl-thalidomide)
[2] = compound: compound 22 (5-morpholino-thalidomide)
[3] = compound: compound 33 (diphenyl IMiD analogue)
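Further: pooled lentiviral library of zinc finger degron-EGFP fusions in mCherry-positive Jurkat cells, FACS-sorted after compound exposure, with degron abundance counted by next-generation sequencing.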

Sequence	log2 fold change of degron read counts [1]	log2 fold change of degron read counts [2]	log2 fold change of degron read counts [3]	log2 fold change of degron read counts (compound: thalidomide)
LFCPICGFMCTQKGNLLRHIKL [46L_47F_49P_50I_52G_53F_54M_55C_67L_, Q9UKT9]	2.71	2.77	2.05	0.947
FQCPICGRDFTQKGNLLRHIKL [46F_47Q_49P_50I_52G_53R_54D_55F_67L_, Q9UKT9]	-1.62	-1.68	0.2	1.58
FECPQCGAVFTQKGNLLRHIKL [46F_47E_49P_50Q_52G_53A_54V_55F_67L_, Q9UKT9]	-2.29	-2.41	0.278	0.0294
FWCPICGAMFTQKGNLLRHIKL [46F_47W_49P_50I_52G_53A_54M_55F_67L_, Q9UKT9]	2.54	2.77	2	0.329
FTCPICGADFTQKGNLLRHIKL [46F_47T_49P_50I_52G_53A_54D_55F_67L_, Q9UKT9]	-0.0637	1.88	2.02	2.53
FTCPICGHPFTQKGNLLRHIKL [46F_47T_49P_50I_52G_53H_54P_55F_67L_, Q9UKT9]	-1.82	-0.901	0.0444	0.479
FGCNICGAPFTQKGNLLRHIKL [46F_47G_49N_50I_52G_53A_54P_55F_67L_, Q9UKT9]	0.653	0.355	0.00441	-0.248
FGCPICGADFTQKGNLLRHIKL [46F_47G_49P_50I_52G_53A_54D_55F_67L_, Q9UKT9]	1.78	0.634	1.7	0.267
FGCPICGAPFTQKGNLLRHIKL [46F_47G_49P_50I_52G_53A_54P_55F_67L_, Q9UKT9]	3.74	2.38	1.84	1.66
FWCNICGAPFTQKGNLLRHIKL [46F_47W_49N_50I_52G_53A_54P_55F_67L_, Q9UKT9]	2.88	2.66	1.69	0.25
FHCPICGAPFTQKGNLLRHIKL [46F_47H_49P_50I_52G_53A_54P_55F_67L_, Q9UKT9]	3.64	3.39	2.87	2.28
FWCPICGAPFTQKGNLLRHIKL [46F_47W_49P_50I_52G_53A_54P_55F_67L_, Q9UKT9]	3.28	3.35	2.63	1.37
FHCDICGAPFTQKGNLLRHIKL [46F_47H_49D_50I_52G_53A_54P_55F_67L_, Q9UKT9]	3.18	2.85	1.67	0.346
FTCPICGAPFTQKGNLLRHIKL [46F_47T_49P_50I_52G_53A_54P_55F_67L_, Q9UKT9]	2.68	3.44	2.65	3.25
FHCPICGADFTQKGNLLRHIKL [46F_47H_49P_50I_52G_53A_54D_55F_67L_, Q9UKT9]	-0.22	-0.857	0.863	-0.761
FICNQCGAMFTQKGNLLRHIKL [46F_47I_49N_50Q_52G_53A_54M_55F_67L_, Q9UKT9]	-2.72	-2.75	-0.507	-1.6
FSCPICGHCFTQKGNLLRHIKL [46F_47S_49P_50I_52G_53H_54C_55F_67L_, Q9UKT9]	-2.27	-2.66	-1.41	-1.81
FLCNICGAHFTQKGNLLRHIKL [46F_47L_49N_50I_52G_53A_54H_55F_67L_, Q9UKT9]	-1.65	-2	-0.489	-0.376
